# Measurements from the supplement of paper PMC3334620.
# Over roughly 33,000 sequences, “E-score (-0.5 to 0.5)” has its median near -0.012; the highest 2% begin near 0.29. The sample holds the highest values, similar sequences and a random draw of the others, so the mix is not that of the screen.
# Target: T1, Ybr033w (UniProt P38073)
# T1 sequence: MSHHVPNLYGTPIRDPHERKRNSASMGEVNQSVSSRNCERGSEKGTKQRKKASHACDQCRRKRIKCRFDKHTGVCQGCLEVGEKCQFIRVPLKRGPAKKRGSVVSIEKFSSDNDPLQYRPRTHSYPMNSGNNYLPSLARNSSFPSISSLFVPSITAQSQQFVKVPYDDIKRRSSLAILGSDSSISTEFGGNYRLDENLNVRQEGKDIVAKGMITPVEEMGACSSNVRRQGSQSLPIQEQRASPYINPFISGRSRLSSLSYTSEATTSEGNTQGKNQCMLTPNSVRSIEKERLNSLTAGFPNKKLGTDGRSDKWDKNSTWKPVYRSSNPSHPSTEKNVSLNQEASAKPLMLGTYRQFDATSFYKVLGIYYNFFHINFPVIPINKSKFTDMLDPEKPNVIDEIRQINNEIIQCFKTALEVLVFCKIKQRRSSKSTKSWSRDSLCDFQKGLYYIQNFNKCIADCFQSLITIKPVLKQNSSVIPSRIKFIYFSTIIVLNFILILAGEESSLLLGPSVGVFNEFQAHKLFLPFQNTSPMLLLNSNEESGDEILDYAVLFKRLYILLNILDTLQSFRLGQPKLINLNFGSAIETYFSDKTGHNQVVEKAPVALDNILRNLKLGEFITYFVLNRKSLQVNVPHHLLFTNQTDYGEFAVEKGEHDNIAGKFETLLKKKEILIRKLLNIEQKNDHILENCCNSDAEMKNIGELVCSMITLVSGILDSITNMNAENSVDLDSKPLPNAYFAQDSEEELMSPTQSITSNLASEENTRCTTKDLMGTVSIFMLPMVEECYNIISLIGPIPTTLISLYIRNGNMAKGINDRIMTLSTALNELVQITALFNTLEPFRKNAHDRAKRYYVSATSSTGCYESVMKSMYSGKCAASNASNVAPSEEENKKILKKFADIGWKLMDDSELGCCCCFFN
# Assay: PBM E-score (8-mer binding enrichment) (E-score (-0.5 to 0.5)); higher = stronger / more preferred TF binding
# Settings: protein concentration: 200 nM; construct: GST-full length
# Summary of the method: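 Universal all-10-mer Agilent arrays, fresh or stripped once, were converted to double-stranded form by primer extension. GST-tagged yeast transcription factors from PURExpress in vitro transcription/translation, full-length or DNA-binding domain only, were applied at about 100-200 nM and detected with fluorescent anti-GST. After masliner normalisation, the Universal PBM Analysis Suite scored each ungapped eight-base word together with its reverse complement by E-score.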
row,Sequence,PBM E-score
1,AAGTTAAC,0.224
2,AGCATTCC,-0.043
3,AAATATCA,0.252
4,GAATAAAA,0.207
5,ATTTAATA,0.325
6,TTAACGAA,0.296
7,AACTTATA,0.353
8,AAATAATG,0.227
9,GGGAAGAA,0.256
10,AAGTTATG,0.206
11,ACGGGTAT,0.0865
12,CTAAAAAA,0.267
13,CCGGAATC,-0.0781
14,CCACCCTC,-0.0745
15,CGAATCGC,-0.0798
16,AGGCATAA,-0.0986
17,ACAAAAGT,0.0857
18,AGGAGCGG,-0.359
19,AGTGAAGC,-0.0225
20,AGTTATTG,0.223
21,ACTTATAT,0.328
22,GAATACTC,0.0489
23,GATATAGC,0.156

row,Sequence,PBM E-score
1,ATTTTCCC,0.386
2,CCTAGCCG,-0.157
3,ATGATAAA,0.238
4,GGTAAATA,0.225
5,ATAGTTCC,0.25
6,AAGCTTAC,0.0655
7,ATTATCTG,0.218
8,TACTAGTA,0.377
9,AGTAATTA,0.232
10,AGATACCT,-0.0724
11,AAGGAAAT,0.185
12,TCAAGAGA,0.0989
13,ACCATCAA,0.137
14,CTTATTTA,0.106
15,GTAGACTA,-0.131
16,CTAGAGGA,-0.102
17,TGGTCGAA,-0.209
18,ACGATCTA,-0.0695
19,ACTGCGAA,-0.0623
20,CCCGAGGC,-0.329
21,AGCAATAG,0.0737
22,GATAAAAC,0.323
23,TAGATTGA,0.233

row,Sequence,PBM E-score
1,CCTCTGCG,-0.252
2,ATAGCGCA,0.0412
3,CAACCACA,0.0032
4,AGTTTTTA,0.181
5,ATTAAAAA,0.297
6,ATAATATG,0.273
7,CGGATATA,0.345
8,CGCAGGTC,-0.168
9,GAGCCCTA,-0.201
10,AAAAACAT,0.21
11,GCGGATTA,0.285
12,AAATTGTT,0.317
13,CTATGATA,0.113
14,GAATCCGA,-0.108
15,AGTATTTG,0.159
16,AAATTGAT,0.336
17,GGGATTAC,-0.103
18,AATCTTAC,0.137
19,CTATATTC,0.215
20,CCGACTCC,-0.185
21,GCAAATAA,0.322
22,ATCTTTAC,0.203
23,CTGGTGCA,-0.31

row,Sequence,PBM E-score
1,ATTGAAAA,0.289
2,CTTAATTC,0.257
3,AGGAAATC,-0.0432
4,CCCACCTC,-0.244
5,AAGAAGAT,0.205
6,CTAATTTC,0.181
7,ATTAGTTA,0.344
8,AATAAAAT,0.304
9,CTGTGAGC,-0.0445
10,CTTACTAA,0.143
11,TCTAAGCA,-0.00029
12,CGACGGTA,-0.0307
13,CAGTAATC,-0.0846
14,AATATCGT,0.33
15,GTCCTTCA,-0.0408
16,CGGAATTA,0.407
17,ATTAAAGA,0.327
18,ATACAATA,0.332
19,CGGAGAAA,0.39
20,ATGGAATA,0.316
21,TAGACAGA,0.157
22,ACGGATAA,0.276
23,GGCTGTAA,-0.0501

row,Sequence,PBM E-score
1,GGAATATA,0.291
2,AAAATTTG,0.263
3,AGTAGCAA,0.152
4,AATATCGA,0.164
5,AGGAAGAG,-0.0292
6,AGGGGTAC,-0.205
7,CTTAAAGA,-0.102
8,CTAATAGA,0.06
9,ATGCCCGA,-0.106
10,GTATATAA,0.168
11,AGTGAAAA,0.183
12,ACGCGACC,-0.208
13,ATTTAGTA,0.376
14,GATAAACA,0.298
15,CTTATATC,0.146
16,ACGAAAAT,0.259
17,AATTGCCT,0.0818
18,GTCTATTA,-0.0198
19,ACGATAAT,0.163
20,AGGTGCAG,-0.186
